According to the supplement of paper PMC6522484:
± gives the standard deviation of the averaged measurements.

Legend:
DLD1 [1] = experiment: cell viability (CellTiter-Glo) relative to plate median (fraction of plate median); higher = more viable cells; details: 10 µM, treatment time 24 h
Method in brief: (§1)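 Kinase inhibitor library compounds were added at a final 10 µM for 24 h to colorectal cancer cells in 384-well plates, 24 h after seeding. The cells stably expressed lentiviral TCF/Wnt firefly luciferase reporters. Firefly luciferase and CellTiterGlo luminescence came from parallel plates, and each well was normalised to its plate median (webcellHTS2, additive, untransformed), averaged over two independent replicates.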

HCT116 [2] = experiment: as above; details: 10 µM; treatment time 24 h; reporter: TCF4/Wnt
Method in brief: as §1

SW480 [3] = experiment: as above; details: 10 µM; treatment time 24 h; reporter: 7TFP
Method in brief: as §1

DLD1 [4] = experiment: TCF/Wnt firefly luciferase reporter signal relative to plate median (fraction of plate median); higher = higher Wnt reporter signal; details: 10 µM, treatment time 24 h
Method in brief: as §1

HCT116 [5] = experiment: as above; details: 10 µM; treatment time 24 h; reporter: TCF4/Wnt
Method in brief: as §1

SW480 [6] = experiment: as above; details: 10 µM; treatment time 24 h; reporter: 7TFP
Method in brief: as §1

DLD1 [7] = experiment: cell viability (CellTiter-Glo) relative to plate median (fraction of plate median); higher = more viable cells; details: 5 µM; treatment time 24 h; reporter: 7TFP
Method in brief: (§2)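 Colorectal cancer cell lines stably transduced with lentiviral TCF/Wnt firefly luciferase reporters (7TFP or TCF4/Wnt) were seeded in 384-well plates. 24 h later they received library compounds at a final 5 µM for 24 h. Parallel plates were read for firefly luciferase or CellTiterGlo luminescence on a Tecan F500 reader. Each well's signal was normalised to the plate median (webcellHTS2, additive, no log transformation), and the mean of two independent replicates is reported.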

HCT116 [8] = experiment: as above; details: 5 µM; treatment time 24 h; reporter: TCF4/Wnt
Method in brief: as §2

SW480 [9] = experiment: as above; details: 5 µM; treatment time 24 h; reporter: 7TFP
Method in brief: as §2

DLD1 [10] = experiment: TCF/Wnt firefly luciferase reporter signal relative to plate median (fraction of plate median); higher = higher Wnt reporter signal; details: 5 µM; treatment time 24 h; reporter: 7TFP
Method in brief: as §2

SW480 [11] = experiment: as above; details: 5 µM; treatment time 24 h; reporter: 7TFP
Method in brief: as §2

Compound	cell viability (DLD1 [1]; reporter: 7TFP)	cell viability (DLD1 [1]; reporter: TCF4/Wnt)	cell viability (HCT116 [2])	cell viability (SW480 [3])	TCF/Wnt firefly luciferase reporter signal (DLD1 [4]; reporter: 7TFP)	TCF/Wnt firefly luciferase reporter signal (DLD1 [4]; reporter: TCF4/Wnt)	TCF/Wnt firefly luciferase reporter signal (HCT116 [5])	TCF/Wnt firefly luciferase reporter signal (SW480 [6])	cell viability (DLD1 [7])	cell viability (HCT116 [8])	cell viability (SW480 [9])	TCF/Wnt firefly luciferase reporter signal (DLD1 [10])	TCF/Wnt firefly luciferase reporter signal (SW480 [11])
CC(C)(C)c1cc(/C=C(\C#N)C(N)=S)cc(C(C)(C)C)c1O [Tyrphostin AG 879 (AG 879)]	0.851 ± 0.1	0.911 ± 0.098	0.979 ± 0.1	0.844 ± 0.018	0.707 ± 0.12	1.04 ± 0.042	0.791 ± 0.12	0.878 ± 0.041	–	–	–	–	–
C#Cc1cccc(Nc2ncnc3cc(OCCOC)c(OCCO)cc23)c1 [OSI-420 (Desmethyl Erlotinib)]	0.993 ± 0.038	0.954 ± 0.011	1.075 ± 0.0071	0.987 ± 0.047	0.826 ± 0.023	0.927 ± 0.12	0.465 ± 0.3	0.668 ± 0.39	–	–	–	–	–
O=C(NCc1ccccc1)c1csc(Nc2ccncn2)n1 [Thiazovivin]	1.14 ± 0.085	1.13 ± 0.071	1.16 ± 0.021	1.145 ± 0.0071	1.13	0.78 ± 0.18	1.78 ± 0.028	1.205 ± 0.0071	–	–	–	–	–
CNC(=O)c1ccc(-c2cnc3ncc(Cc4ccc5ncccc5c4)n3n2)cc1F	0.987 ± 0.089	0.931 ± 0.043	1.22 ± 0.2	0.8805 ± 0.0064	1.07 ± 0.078	1.14 ± 0.16	0.899 ± 0.02	0.652 ± 0.26	–	–	–	–	–
FC(F)(F)c1ccc(Nc2nc3ccc(Oc4ccnc(-c5ncc(C(F)(F)F)[nH]5)c4)cc3[nH]2)cc1 [Raf265 derivative]	1.1	1.07 ± 0.014	1.2 ± 0.21	0.975 ± 0.12	1.11 ± 0.085	1.16 ± 0.085	0.912 ± 0.28	0.81 ± 0.44	–	–	–	–	–
O=C(Nc1cccc(Cl)c1)Nc1ncc(CCNc2ncnc3ccsc23)s1	0.87 ± 0.023	0.8545 ± 0.0064	0.947 ± 0.03	0.922 ± 0.012	0.743 ± 0.15	0.952 ± 0.029	1.45	0.82 ± 0.061	–	–	–	–	–
S=C(NCc1ccc2c(c1)OCO2)N1CCN(c2ncnc3c2oc2ccccc23)CC1 [Amuvatinib (MP-470)]	0.997 ± 0.047	1.03 ± 0.091	1.15 ± 0.17	0.869 ± 0.013	1.07 ± 0.092	1.23 ± 0.057	1.13 ± 0.29	0.953 ± 0.12	–	–	–	–	–
CC(C)NC[C@@H](C(=O)N1CCN(c2ncnc3c2[C@H](C)C[C@H]3O)CC1)c1ccc(Cl)cc1	0.947 ± 0.031	1.1 ± 0.021	0.917 ± 0.0092	1.04 ± 0.042	0.922 ± 0.029	0.951 ± 0.31	1.08 ± 0.27	0.999 ± 0.016	–	–	–	–	–
Oc1cc(O)cc(/C=C/c2ccc(O)c(O)c2)c1 [Piceatannol]	1.12 ± 0.042	1.07 ± 0.057	1.19 ± 0.14	0.863 ± 0.0085	1.44 ± 0.15	1.66 ± 0.37	1.455 ± 0.0071	1.44 ± 0.12	–	–	–	–	–
CN1CCN(CCOc2cc(OC3CCOCC3)c3c(Nc4c(Cl)ccc5c4OCO5)ncnc3c2)CC1 [Saracatinib (AZD0530)]	0.936 ± 0.048	0.874 ± 0.066	0.968 ± 0.0042	1.03 ± 0.047	0.824 ± 0.12	0.879 ± 0.036	0.799 ± 0.25	0.613 ± 0.32	–	–	–	–	–
O=C1NC(=O)/C(=C/c2ccc3c(c2)OC(F)(F)O3)S1	1.285 ± 0.0071	1.09 ± 0.021	1.15 ± 0.13	0.882 ± 0.034	0.944 ± 0.35	1.06 ± 0.24	1.18 ± 0.22	1.03 ± 0.21	–	–	–	–	–
O=C(Nc1cc(C(F)(F)F)cc(C(F)(F)F)c1)c1cc(Cl)ccc1O	0.48 ± 0.1	0.618 ± 0.011	0.303 ± 0.12	0.477 ± 0.03	0.473 ± 0.11	1.47 ± 0.67	0.133 ± 0.072	0.3675 ± 0.0021	–	–	–	–	–
O=C(NOC[C@H](O)CO)c1ccc(F)c(F)c1Nc1ccc(I)cc1F	1.25 ± 0.064	1.05 ± 0.014	0.907 ± 0.058	1.11 ± 0.028	1.62 ± 0.17	1.28 ± 0.26	1.06 ± 0.028	1.75 ± 0.092	1.1 ± 0.064	0.895 ± 0.05	1.03 ± 0.05	1.34 ± 0.22	1.47 ± 0.071
Cc1cc2c(F)c(Oc3ncnn4cc(OC[C@@H](C)O)c(C)c34)ccc2[nH]1	0.958 ± 0.13	1.01 ± 0.028	1.16 ± 0.014	0.942 ± 0.021	0.846 ± 0.22	1.05 ± 0.13	0.961 ± 0.11	0.978 ± 0.031	–	–	–	–	–
CCS(=O)(=O)Nc1ccc2c(c1)/C(=C(/Nc1ccc(CN3CCCCC3)cc1)c1ccccc1)C(=O)N2 [Hesperadin]	1.08 ± 0.13	1.14 ± 0.085	0.556 ± 0.2	0.873 ± 0.15	0.765 ± 0.36	0.902 ± 0.11	0.492 ± 0.031	0.557 ± 0.16	–	–	–	–	–
Cc1ncc(-c2ccnc(Nc3ccc(S(C)(=O)=O)cc3)n2)n1C(C)C	1.25 ± 0.16	1.32 ± 0.099	0.766 ± 0.3	1.47 ± 0.05	0.499 ± 0.026	0.277 ± 0.063	0.156 ± 0.042	0.793 ± 0.035	–	–	–	–	–
CNC(=O)c1ccccc1Sc1ccc2c(/C=C/c3ccccn3)n[nH]c2c1 [Axitinib]	0.9855 ± 0.0021	1 ± 0.052	0.965 ± 0.0028	0.906 ± 0.051	1.7 ± 0.057	1.97 ± 0.33	1.53 ± 0.89	1.36 ± 0.92	–	–	–	–	–
Nc1nc(N)c2nc(-c3cccc(O)c3)c(-c3cccc(O)c3)nc2n1	1.06 ± 0.035	1.02 ± 0.029	1.22 ± 0.035	0.959 ± 0.025	1.08 ± 0.071	1.17 ± 0.057	1.23 ± 0.11	1.04 ± 0.14	–	–	–	–	–
Cc1cc(Nc2cc(N3CCN(C)CC3)nc(/C=C/c3ccccc3)n2)n[nH]1	0.88 ± 0.03	0.942 ± 0.061	0.678 ± 0.019	0.9085 ± 0.0035	1.06 ± 0.11	1.01 ± 0.21	1.23 ± 0.33	0.687 ± 0.28	–	–	–	–	–
O=C1NC(=O)C(c2ccccc2[N+](=O)[O-])=C1Nc1ccc(O)c(Cl)c1	1.13 ± 0.2	1.07 ± 0.035	1.06 ± 0.05	0.859 ± 0.072	1.63 ± 0.24	1.85 ± 0.45	2.56 ± 0.96	1.07 ± 0.12	–	–	–	–	–
O=c1cc(N2CCOCC2)oc2c(-c3ccccc3)cccc12	1 ± 0.092	1.065 ± 0.0071	1.11 ± 0.021	0.963 ± 0.033	1.11 ± 0.078	1.15 ± 0.21	1.62 ± 0.3	1.15 ± 0.05	–	–	–	–	–
Cc1ccc(NC(=O)c2ccc(CN3CCN(C)CC3)cc2)cc1Nc1nccc(-c2cccnc2)n1 [Imatinib (Gleevec)]	1.05 ± 0.099	1.035 ± 0.0071	0.993 ± 0.024	0.986 ± 0.011	1.65 ± 0.057	1.55 ± 0.11	1.42 ± 0.23	1.39 ± 0.22	–	–	–	–	–
